These results are taken from PubChem BioAssay.

In general, inhibition refers to the change of the read-out against control, counted positive when it falls.

Experiment [1] is described as follows: inhibitors of TNFa-induced NFkB p65 translocation, primary screen, imaging, HUVEC, MLSMR starter and 10KST1 sets (AID 438;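 active = inhibition above 20% together with a positive visual image hit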;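 also: compound added about 3h40 before a 20 min TNFalpha stimulation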;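 as to inhibition: signal is the nuclear over cytoplasmic p65 intensity ratio per well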). Particulars: HUVEC TNFa-induced p65 nuclear translocation; cell count: measured here: nuclei count (cytotoxicity indicator), at 2.08 µM; inhibition: at 2 µM, stronger effect = higher value, 0% TNFa-plus-vehicle, 100% no-TNFa wells.
Experiment [2] is described as follows: reduction of polyQ htt aggregates in cells – imaging, exon1htt(103Q)mCFP cells, high-content imaging, primary screen (AID 483;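 active = visual image review flags a hit and inhibition of aggregation exceeds 20%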;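 also: compound exposure lasted 3 days before fixation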;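 as to nuclei count: percent of the per-plate median nuclei count of sample wells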). The note with it: exon1htt(103Q)mCFP cell line, aggregate imaging, at 2 µM; inhibition of aggregation: stronger effect = higher value; nuclei count: measured here: cell count, toxicity.
A short description of experiment [3]: endothelial E-selectin expression blockers – imaging, HUVEC, immunofluorescence, MLSMR starter and 10KST1 sets, primary screen (AID 487;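 active = visually confirmed hit in the image check and inhibition above 20%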;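 as to inhibition: signal is fraction of cell area covered by stained E-selectin grains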;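 as to nuclei count: 100% = median nuclei count of all wells on the same plate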). The note with it: HUVEC TNFalpha-induced E-selectin immunofluorescence imaging, at 2 µM; inhibition: stronger effect = higher value; nuclei count: measured here: cell number, toxicity.
The target in experiment [4] is Voltage-gated potassium channel subunit beta-2 (Rattus norvegicus) (UniProt P62483). Nature of the experiment: inhibitors of rat Kvbeta2 reductase activity – biochemical, NADPH fluorescence, primary screen (AID 622;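 active = fluorescence slope higher than the sample average by over 3 SD, cut at about -0.22 in these data, passing the limit was not always enough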;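 also: slope of raw intensity against log time taken from 70 to 1610 s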). The note with it: recombinant KvBeta, 4-cyanobenzaldehyde reduction, at 10 µM, stronger effect = higher value.
For experiment [5] the target is unchanged. Nature of the experiment: enhancers of rat Kvbeta2 NADPH turnover – biochemical, NADPH fluorescence, primary screen (AID 623;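 active = NADPH fluorescence slope more negative than the mean of all samples by about 3 SD, 99.7% confidence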;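 also: fluorescence intensity change per second fitted from 20 to 320 s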). The note with it: Recombinant KvBeta, NADPH fluorescence decrease slope, 10 min; at 10 µM; stronger effect = lower value.
In experiment [6] the target is Alpha-2C adrenergic receptor (Homo sapiens) (UniProt P18825). Briefly: compounds altering alpha2C-coupled GIRK flux – cell-based, HEK293 alpha2C/GIRK1/2, thallium flux, primary screen (AID 624).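 Also: slope of fluorescence ratio to pre-addition baseline per second over 15 to 24 s.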 The note with it: thallium flux BTC fluorescence, at 10 µM, actives lie on both sides.
Experiment [7] in a line: blockers of RIG-like receptor reporter activation – cell-based, Sendai virus stimulus, luciferase, 10K MLSCN set, TLR/RLR signaling modifier project, primary screen (AID 602276;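 active = inhibition at or above 50% at 10 µM; inactive = inhibition below 50%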;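 also: firefly luciferase from ISG56 promoter only with Renilla not read in this screen; 0% = Sendai virus plus DMSO and 100% = medium plus DMSO without virus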). The note with it: HEK293 RL24 IRF3 luciferase reporter, at 10 µM, stronger effect = higher value. Background: In a reporter assay the amount or activity of a reporter protein is the signal.
Experiment [8] is described as follows: TLR3 IRF3 reporter activation blockers – cell-based, poly I:C stimulus, luciferase, 10K MLSCN set, primary screen (AID 602277;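 active = inhibition of the reporter signal at or above 50%; inactive = inhibition below 50%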). The note with it: HEK293-TLR3 RL24 IRF3 luciferase reporter, at 10 µM, stronger effect = higher value.

SMILES strings stand for the structures. The source made the active and inactive calls.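 The calls were made as follows, unless noted: active = fluorescence slope after compound addition differing from the mean of all screened samples at 99.7% confidence, in either direction; inactive = the rest.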

Voltage-gated potassium channel subunit beta-2 (Rattus norvegicus), sequence (P62483 whole entry, looked up): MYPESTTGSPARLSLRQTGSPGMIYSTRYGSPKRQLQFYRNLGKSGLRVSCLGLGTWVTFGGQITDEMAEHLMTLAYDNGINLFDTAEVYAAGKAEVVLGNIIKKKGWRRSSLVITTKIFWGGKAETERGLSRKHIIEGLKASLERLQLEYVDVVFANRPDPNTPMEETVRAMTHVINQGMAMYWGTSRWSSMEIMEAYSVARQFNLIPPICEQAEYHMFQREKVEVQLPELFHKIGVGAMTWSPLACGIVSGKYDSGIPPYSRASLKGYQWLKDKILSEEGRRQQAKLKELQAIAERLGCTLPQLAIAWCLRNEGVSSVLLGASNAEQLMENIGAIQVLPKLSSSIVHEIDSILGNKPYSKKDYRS
Alpha-2C adrenergic receptor (Homo sapiens), sequence (P18825 whole entry, looked up): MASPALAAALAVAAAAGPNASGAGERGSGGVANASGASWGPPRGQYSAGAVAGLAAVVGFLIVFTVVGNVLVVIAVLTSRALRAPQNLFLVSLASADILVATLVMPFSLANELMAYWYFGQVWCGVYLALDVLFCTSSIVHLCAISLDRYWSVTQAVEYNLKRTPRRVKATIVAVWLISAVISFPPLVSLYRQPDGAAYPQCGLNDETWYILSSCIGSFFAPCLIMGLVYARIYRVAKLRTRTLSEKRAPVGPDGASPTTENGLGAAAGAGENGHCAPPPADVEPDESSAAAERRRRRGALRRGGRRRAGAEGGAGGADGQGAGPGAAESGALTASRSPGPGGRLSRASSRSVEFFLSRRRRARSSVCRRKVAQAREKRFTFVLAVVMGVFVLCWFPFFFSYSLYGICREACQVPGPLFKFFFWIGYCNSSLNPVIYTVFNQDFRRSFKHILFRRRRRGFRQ

With `CS(=O)(=O)N1CCN(c2ccccc2NC(=O)c2cccs2)CC1`, in experiment [1], the cell count came to 629. Also, the inhibition in experiment [1] is 0.5% (inactive); in experiment [3], -0.6% (inactive); in experiment [7], 11.6% (inactive); in experiment [8] it was 18.8% (inactive). In addition, in experiment [2], the inhibition of aggregation is -6.7% (inactive). In addition, the nuclei count is 105% in experiment [2] and 89.5% in experiment [3]. The fluorescence slope in experiment [4] is -0.501 (inactive). Also, the NADPH fluorescence slope in experiment [5] was 1.2e-05 (inactive). For the same compound, the slope in experiment [6] is 0.00365 (inactive).
As to `Cc1ccc2[nH]c3c(c2c1)CCc1cn[nH]c1-3`, the cell count in experiment [1] was 410. Further, the inhibition in experiment [1] was 5.1% (inactive); in experiment [3], 27.4% (inactive); in experiment [7] it was -22.4% (inactive); in experiment [8], -73.4% (inactive). In addition, the inhibition of aggregation in experiment [2] is -4.7% (inactive). Moreover, the nuclei count came out at 71.7% in experiment [2] and 105% in experiment [3]. Also, in experiment [4], the fluorescence slope is -0.481 (inactive). Besides, the NADPH fluorescence slope in experiment [5] is -1.8e-05 (inactive). Further, in experiment [6], the slope is 0.00393 (inactive).
Regarding `COc1cccc(CNC(=O)Cn2c(=O)oc3ccccc32)c1OC`, the cell count in experiment [1] turned out to be 603. Moreover, the inhibition in experiment [1] is -4% (inactive); in experiment [3], -16.3% (inactive); in experiment [7], 11.8% (inactive); in experiment [8], 31% (inactive). Moreover, in experiment [2], the inhibition of aggregation was 2.6% (inactive). Further, the nuclei count in experiment [2] came out at 59.7%; in experiment [3], 88.3%. Further, the fluorescence slope in experiment [4] is -0.53 (inactive). The NADPH fluorescence slope in experiment [5] was -3.1e-05 (inactive). Besides, in experiment [6], the slope was 0.00743 (inactive).
Consider `Cc1onc(-c2c(Cl)cccc2Cl)c1C(=O)NCC1CCCO1` (centres undefined), for which the cell count in experiment [1] is 394. Also, the inhibition in experiment [1] was 6.8% (inactive); in experiment [3], -10.7% (inactive); in experiment [7], -10.3% (inactive); in experiment [8], 10.7% (inactive). In addition, in experiment [2], the inhibition of aggregation is 15.4% (inactive). Moreover, the nuclei count in experiment [2] is 87.4%; in experiment [3], 113%. The fluorescence slope in experiment [4] is -0.519 (inactive). Besides, the NADPH fluorescence slope in experiment [5] is 1.7e-05 (inactive). Further, in experiment [6], the slope is 0.00578 (inactive).
On to `COCCN(Cc1cc2cc3c(cc2n2nnnc12)OCO3)C(=O)c1ccccc1F`, for which, in experiment [1], the cell count came out at 271. The inhibition was 10.7% (inactive) in experiment [1], -63.4% (inactive) in experiment [3], 3.47% (inactive) in experiment [7] and 5.93% (inactive) in experiment [8]. The inhibition of aggregation in experiment [2] was -8.2% (inactive). The values for the nuclei count in experiment [2] and in experiment [3] were 96.5% and 105%, respectively. Besides, in experiment [4], the fluorescence slope is -0.352 (inactive). The NADPH fluorescence slope in experiment [5] was -3.2e-05 (inactive). Moreover, the slope in experiment [6] is 0.00537 (inactive).
Turning to `Cc1nc2ccc(C(=O)c3ccccc3)cc2[nH]1`, the cell count in experiment [1] stood at 411. The inhibition was 7.2% (inactive) in experiment [1], -8.7% (inactive) in experiment [3], -30.7% (inactive) in experiment [7] and -56.7% (inactive) in experiment [8]. Further, in experiment [2], the inhibition of aggregation is 18.6% (inactive). In addition, the nuclei count is 69.6% in experiment [2] and 105% in experiment [3]. The fluorescence slope in experiment [4] was -0.389 (inactive). Also, in experiment [5], the NADPH fluorescence slope was 2.4e-05 (inactive). The slope in experiment [6] was 0.00371 (inactive).
`CCOC(=O)C1CCCN(c2c(NCc3ccco3)c(=O)c2=O)C1` (centres undefined): in experiment [1], the cell count was determined as 614. For the same compound, the inhibition in experiment [1] was -7.3% (inactive); in experiment [3] it was -52.6% (inactive); in experiment [7], -5.89% (inactive); in experiment [8], 16.5% (inactive). In addition, the inhibition of aggregation in experiment [2] is -5.7% (inactive). Moreover, the values for the nuclei count in experiment [2] and in experiment [3] were 99.7% and 128%, respectively. Further, in experiment [4], the fluorescence slope was -0.531 (inactive). Further, the NADPH fluorescence slope in experiment [5] is -1.5e-05 (inactive). Further, the slope in experiment [6] was 0.00732 (inactive).
On to `CC(=O)Nc1ccc(N=Cc2nc(-c3ccc(C)cc3)oc2O)cc1`, for which the cell count in experiment [1] was 1080. The inhibition is -11.6% (inactive) in experiment [1], -287% (inactive) in experiment [3], 1.5% (inactive) in experiment [7] and -2.56% (inactive) in experiment [8]. In experiment [2], the inhibition of aggregation was -4% (inactive). The nuclei count was 119% in experiment [2] and 132% in experiment [3]. For the same compound, the fluorescence slope in experiment [4] is -0.281 (inactive). In addition, the NADPH fluorescence slope in experiment [5] is 1.5e-05 (inactive). In addition, the slope in experiment [6] is 0.00463 (inactive).
`CN(CCc1ccccn1)C(=O)CCNC(=O)Cn1cnc2ccccc2c1=O`: the cell count in experiment [1] turned out to be 202. The inhibition in experiment [1] is -7.4% (inactive); in experiment [3], -6.6% (inactive); in experiment [7] it was 13.8% (inactive); in experiment [8], 14.4% (inactive). Besides, the inhibition of aggregation in experiment [2] was -4.7% (inactive). Further, the nuclei count in experiment [2] was found to be 99.5%; in experiment [3], 110%. In addition, the fluorescence slope in experiment [4] was -0.611 (inactive). The NADPH fluorescence slope in experiment [5] was 1.1e-05 (inactive). In addition, in experiment [6], the slope was 0.00589 (inactive).
As to `C=CCOc1nc(N(C)C)nc(N(C)C)n1`, the cell count in experiment [1] is 569. In addition, the inhibition in experiment [1] was 3.6% (inactive); in experiment [3], -138% (inactive); in experiment [7] it was 10.6% (inactive); in experiment [8], 10.6% (inactive). The inhibition of aggregation in experiment [2] was -3.6% (inactive). For the same compound, the nuclei count in experiment [2] amounted to 103%; in experiment [3], 96%. Also, in experiment [4], the fluorescence slope is -0.595 (inactive). Further, the NADPH fluorescence slope in experiment [5] was -3.9e-05 (inactive). For the same compound, in experiment [6], the slope is 0.00356 (inactive).
With `Cc1ccc(-c2nc(CS(=O)CC(=O)NCCN(CC(C)C)CC(C)C)c(C)o2)cc1` (centres undefined), the cell count in experiment [1] is 716. Also, the inhibition was -7.2% (inactive) in experiment [1], -18% (inactive) in experiment [3], 21.1% (inactive) in experiment [7] and 30.9% (inactive) in experiment [8]. Also, the inhibition of aggregation in experiment [2] was 21.6% (inactive). Also, the nuclei count in experiment [2] came out at 134%; in experiment [3], 112%. In addition, the fluorescence slope in experiment [4] is -0.538 (inactive). The NADPH fluorescence slope in experiment [5] is -2.2e-05 (inactive). Besides, in experiment [6], the slope was 0.00425 (inactive).
Regarding `COc1ccc(C(C)=O)c(OC(=O)c2ccc(OC)c(OC)c2)c1`, the cell count in experiment [1] is 372. The inhibition is -0.3% (inactive) in experiment [1], -76% (inactive) in experiment [3], 13.2% (inactive) in experiment [7] and 22.8% (inactive) in experiment [8]. For the same compound, the inhibition of aggregation in experiment [2] was 3.6% (inactive). In addition, the values for the nuclei count in experiment [2] and in experiment [3] were 88.8% and 100%, respectively. Also, in experiment [4], the fluorescence slope was -0.376 (inactive). Moreover, the NADPH fluorescence slope in experiment [5] was 8.8e-06 (inactive). In experiment [6], the slope was 0.00658 (inactive).
Regarding `CC/C(O)=C(/C#N)c1nnc2n1CCCCC2`, the cell count in experiment [1] worked out at 446. In addition, the inhibition in experiment [1] is 3.6% (inactive); in experiment [3], 47.8% (inactive); in experiment [7], 7.71% (inactive); in experiment [8], 11.5% (inactive). Further, the inhibition of aggregation in experiment [2] is -9.6% (inactive). Moreover, the figures for the nuclei count in experiment [2] and in experiment [3] were 115% and 86.1%, respectively. Also, the fluorescence slope in experiment [4] was -0.608 (inactive). Also, the NADPH fluorescence slope in experiment [5] is -2e-05 (inactive). The slope in experiment [6] is 0.00604 (inactive).
`CC(=O)c1ccc(NS(=O)(=O)c2ccccc2)cc1`: the cell count in experiment [1] stood at 554. The inhibition in experiment [1] was -4.8% (inactive); in experiment [3] it was -59.1% (inactive); in experiment [7], -17.2% (inactive); in experiment [8] it was 7.05% (inactive). The inhibition of aggregation in experiment [2] was 0.4% (inactive). Also, the nuclei count in experiment [2] worked out at 62.8%; in experiment [3] it was 92.5%. Also, the fluorescence slope in experiment [4] is -0.467 (inactive). Besides, in experiment [5], the NADPH fluorescence slope is 3.9e-05 (inactive). Further, the slope in experiment [6] was 0.00323 (inactive).
